Test results: PubChem BioAssay (NCATS)
Inconclusive results are not listed. Where a call stands in place of a potency, no number is given. Calls of active or inactive are those of the source. Unless noted, calls follow the shape of the dose curve; as a rule, active = well fitted curve in the direction sought with a large enough effect; inconclusive = small, poorly fitted or top-dose-only effect, or another doubt; inactive = no such curve, though single readings can be large; an effect the other way counts as inactive or inconclusive.

Assays:
[1] = Primary qHTS for Huh7 cytotoxicity: counterscreen for inhibitors of MERS-S pseudotyped particle cell entry (AID 1479147; calls by dose curve); settings: outcome: dose series up to 57.1 µM unless noted
[2] = Primary qHTS for inhibitors of MERS-S pseudo-typed particle cell entry (AID 1479149; calls by dose curve; also: nearly all actives have a fitted effect of over 60% in size)
[3] = Primary qHTS for Vero E6 cytotoxicity: counterscreen for inhibitors of SARS-S pseudo-typed particle cell entry (AID 1479150; calls by dose curve); settings: outcome: dose series up to 57.1 µM unless noted
[4] = G06 Cancer Cell Toxicity qHTS against the NCATS CANVASS Library (AID 1347368); also: potency is read from the fitted curve at half-maximal effect; nearly all actives have a fitted effect of over 60% in size
Procedure, shortened: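 Viability measured by CellTiterGlo ATP luminescence after 72 hr at 37C, 5% CO2. Canine G06 glioma cells plated at 500/well. Compounds tested as 11-point qHTS titrations.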

[5] = Redox Reaction Profiling qHTS: Assay Interference Panel against the NCATS CANVASS Library (AID 1347401)
Procedure, shortened: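 Fluorescence read-out (525 nm excitation, 598 nm emission) at time zero and after 15 min in the dark tracked resorufin formation. Mix: 5 uM resazurin, 200 uM DTT, HEPES pH 7.3 buffer with NaCl.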

[6] = qHTS for inhibitors of Rabies Virus screened against the NCATS CANVASS Library (AID 1347402; calls by dose curve)
[7] = HEK-293 Cancer Cell Toxicity qHTS against the NCATS CANVASS Library (AID 1347355); also: nearly all actives have a fitted effect of over 65% in size
Procedure, shortened: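 Toxicity was measured as CellTiter-Glo luminescence after 72 h exposure to an 11-point compound series. Compound was added to 1000 cells/well 4 h after seeding.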

[8] = qHTS for ATAD5 Antagonist screened against the NCATS CANVASS Library (AID 1347370);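 also: HEK293T cells carrying an ATAD5 luciferase reporter co-treated with 10 µM 5-fluorouridine; nearly all actives have a fitted effect of over 65% in size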
Procedure, shortened: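 Compounds (11-point) co-dosed with 10 µM 5-FUrd for 16 h at 37 °C onto HEK293T-ATAD5 luciferase reporter cells. Viability measured by CellTiter-Fluor fluorescence, then ATAD5 reporter signal by luminescence.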

[9] = qHTS for inhibitors of ER calcium dysfunction: SERCaMP assay screened against the NCATS CANVASS Library (AID 1347393);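 also: lower secreted reporter signal means inhibitor of ER calcium depletion; nearly all actives have a fitted effect of over 40% in size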
Procedure, shortened: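 SH-SY5Y GLuc-SERCaMP, 1000 cells/well, 4 h attach; cpd 16 h, 37C/5% CO2; thapsigargin (added as 6x 600 nM) 4 h; coelenterazine; luminescence. Reduced reporter release = ER Ca stabilization.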

[10] = qHTS assay to identify inhibitors of the type 1 interferon - major histocompatibility complex class I in skeletal muscle: Counter screen cell viability and HiBit confirmation (AID 1347412); settings: iHSKM muscle cells + IFN-b, HiBiT or CellTiter-Glo, 24 h; Potency: HiBiT; Viability, at 45.9 µM (top of the series); also: nearly all actives have a fitted effect of over 60% in size
Procedure, shortened: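 After 24 h with human IFN-beta (4 ng/ml) and compound titrations (top 46 uM final, 1:3, 12 points), HLA-B HiBit myoblasts were lysed for either Nano-Glo HiBiT luminescence or CellTiter Glo viability on paired plates.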

[11] = target: N-terminal Xaa-Pro-Lys N-methyltransferase 1 (Homo sapiens) (UniProt Q9BV86); assay: Confirmatory qHTS for Inhibitors of N-terminal methyltransferase 1 (NTMT1): MTaseGlo Assay (AID 1645874); settings: NTMT1 enzyme, MTase-Glo SAH luminescence; also: potency is read from the fitted curve at half-maximal effect; nearly all actives have a fitted effect of over 65% in size
Procedure, shortened: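 SPKRIA peptide at 1 uM was methylated by 125 nM NTMT1 using 100 uM SAM over 30 min at room temperature, following a 15 min compound preincubation. Product SAH was detected luminescently.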

[12] = target: Furin (Homo sapiens) (UniProt P09958); assay: Furin counterscreen qHTS for Zika virus inhibitors (AID 1347149);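 also: purified recombinant full-length human furin enzyme at 5 nM; fluorescence gain from furin cutting a BOC-RVRR-AMC peptide substrate over 15 min; top concentration of the series differs between compounds; nearly all actives have a fitted effect of over 70% in size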
Procedure, shortened: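 Counterscreen measures cleavage of 2 microM BOC-RVRR-AMC, below its ~15 microM Km, by 5 nM full-length human furin at pH 7.0 after a 15-min compound preincubation. Inhibition derives from the 15-min fluorescence increase at 37C.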

[13] = tested on: Zika virus NS2B-NS3 protease (linked construct); assay: Confirmatory screen NINDS AMC qHTS for Zika virus inhibitors (AID 1347152); also: top concentration of the series differs between compounds; nearly all actives have a fitted effect of over 70% in size
Procedure, shortened: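 IC50s from 4-parameter Hill fits of percent inhibition, based on AMC fluorescence gain (340/450 nm) over 15 min with 10 microM Bz-Nle-KRR-AMC. Enzyme: 1 nM linked NS2B-NS3 in Tris-HCl pH 8.0; 15-min compound preincubation.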

[14] = tested on: Zika virus NS2B-NS3 protease (unlinked complex); assay: Confirmatory screen GU AMC qHTS for Zika virus inhibitors (AID 1347153); also: nearly all actives have a fitted effect of over 70% in size
Procedure, shortened: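 Noncovalent NS2B hydrophilic domain/NS3 protease complex (25 nM) in 10 mM Tris-HCl pH 8.0, 0.01% Tween 20 was preincubated 15 min at room temperature with compounds. Then 10 µM AMC substrate (Km 18.3 µM) was added; fluorescence was read over 15 min and fitted to a 4-parameter Hill equation.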

[15] = Confirmatory screen GU Rhodamine qHTS for Zika virus inhibitors qHTS (AID 1347157); also: potency is read from the fitted curve at half-maximal effect; nearly all actives have a fitted effect of over 70% in size
Procedure, shortened: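 Noncovalent NS2B hydrophilic domain/NS3 protease complex (25 nM final) in 10 mM Tris-HCl pH 8.0, 0.01% Tween 20, preincubated 15 min with compounds (up to 114 microM), then 1.5 microM Rhodamine110 substrate. Fluorescence change over 15 min fitted to 4-parameter Hill.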

[16] = Confirmatory screen NINDS Rhodamine qHTS for Zika virus inhibitors (AID 1347161); also: potency is read from the fitted curve at half-maximal effect; nearly all actives have a fitted effect of over 60% in size
Procedure, shortened: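 In 10 mM Tris-HCl pH 8.0 containing 0.01% Tween 20, linked NS2B-NS3 protease (25 nM final) is exposed to test compounds for 15 min. Cleavage of 1.5 microM Rhodamine110 substrate is tracked by fluorescence over 15 min.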

[17] = Vero cells viability qHTS for Zika virus inhibitors (AID 1347167)
Procedure, shortened: (§1)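 qHTS titration; 24-48 h compound exposure, 37 degrees C/5% CO2; DMEM, 4% FBS; CellTiter Glo ATP luminescence.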

[18] = HepG2 cells viability qHTS for Zika virus inhibitors (AID 1347168)
Procedure, shortened: as §1

Sequence of Furin (Homo sapiens) (P09958 whole entry, looked up): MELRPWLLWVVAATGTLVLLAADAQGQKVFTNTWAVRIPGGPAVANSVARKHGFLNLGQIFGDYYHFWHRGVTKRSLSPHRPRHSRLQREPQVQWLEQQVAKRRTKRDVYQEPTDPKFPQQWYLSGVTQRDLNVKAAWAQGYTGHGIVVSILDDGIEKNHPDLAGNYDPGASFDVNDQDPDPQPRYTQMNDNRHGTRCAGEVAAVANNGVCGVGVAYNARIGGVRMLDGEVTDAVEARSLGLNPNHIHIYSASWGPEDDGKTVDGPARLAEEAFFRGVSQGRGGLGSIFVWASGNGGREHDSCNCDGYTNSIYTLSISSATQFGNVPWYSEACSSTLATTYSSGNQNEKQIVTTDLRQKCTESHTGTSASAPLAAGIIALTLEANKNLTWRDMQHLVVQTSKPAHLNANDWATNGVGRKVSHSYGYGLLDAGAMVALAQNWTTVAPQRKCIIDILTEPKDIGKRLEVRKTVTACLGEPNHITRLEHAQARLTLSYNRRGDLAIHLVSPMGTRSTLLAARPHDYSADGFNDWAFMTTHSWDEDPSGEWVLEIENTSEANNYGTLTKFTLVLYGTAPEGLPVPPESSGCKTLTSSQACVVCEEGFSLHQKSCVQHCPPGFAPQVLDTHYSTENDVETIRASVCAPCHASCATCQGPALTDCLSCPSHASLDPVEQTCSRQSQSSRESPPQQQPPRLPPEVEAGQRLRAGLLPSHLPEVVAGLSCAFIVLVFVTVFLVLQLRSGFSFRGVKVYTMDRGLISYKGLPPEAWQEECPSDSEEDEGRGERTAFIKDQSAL
Sequence of N-terminal Xaa-Pro-Lys N-methyltransferase 1 (Homo sapiens) (Q9BV86 whole entry, looked up): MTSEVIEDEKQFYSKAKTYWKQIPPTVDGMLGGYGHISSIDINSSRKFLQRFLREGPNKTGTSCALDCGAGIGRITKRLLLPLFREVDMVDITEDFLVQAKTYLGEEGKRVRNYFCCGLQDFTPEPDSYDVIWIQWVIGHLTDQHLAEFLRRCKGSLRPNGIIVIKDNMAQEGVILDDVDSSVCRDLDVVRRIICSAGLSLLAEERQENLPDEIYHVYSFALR

With `CN1CCC2=C(C1)c1ccccc1Cc1ccccc12` the outcome [1] was “inactive”, the Potency [2] was “inactive” and the outcome [3] was “inactive”.
For `CN1C(=O)[C@]23CC4C(C)(C)[C@@]5(C[C@@]41CN2CC[C@@]3(C)O)C(=O)Nc1c5ccc2c1OC=CC(C)(C)O2` (stereo not given in full), the Potency [4] was 7.43 µM (active), the Potency [5] was “inactive” and the outcome [6] was “inactive”.
With `C/C=C1/CN2CC[C@]34C(=Nc5ccccc53)[C@@H]2C[C@@H]1[C@H]4C(=O)OC` the Potency [7] was “inactive”, the Potency [8] was “inactive” and the Potency [9] was “inactive”. The Potency [5] was “inactive” and the outcome [6] was “inactive”.
For `C[C@H](Nc1ncnc2nc[nH]c12)c1nc2ccc(F)cc2c(=O)n1-c1ccccc1`, the Potency [10] was “inactive”.
In the case of `C[C@H]1CCC[C@H](O)CCC/C=C/c2cc(O)cc(O)c2C(=O)O1`, the Potency [11] is reported as 1 µM (active).
For `CC/C=C/C=C/C1(C)OC(OC)=C(C(=O)C2C(C)C(=O)c3cc(OC)c(O)c(O)c3C2(C)O)C1=O` (stereo not given), the Potency [12] was “inactive”, the Potency [13] was “inactive” and the Potency [14] was “inactive”. For the same molecule, the Potency [15] was 9.61 µM (active), the Potency [16] was 6.81 µM (active) and the Potency [17] was “inactive”. For the same molecule, the Potency [18] was “inactive”.
